MOR-DOR ag-1 – agonists of human mu-delta opioid receptor heterodimerization; cells, OPRM1-OPRD1 heterodimerization, luminescence; activation, % at 9.3 µM; P35372+P41143; 0.3% of 340,000 active; in the data active means activation above about 18%;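 further: 0% = vehicle-treated cells and 100% = reference agonist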
HTR5A inv ag – HTR5A inverse agonism, opioid heterodimer counter-screen. inhibition, % at 9.3 µM. P47898. HTR5A cell line, luminescence. 0.083% of 340,000 active; in the data active means inhibition mostly above about 23%, no sharp cut-off; inactive means mostly below about 18%;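 further: 0% = cells with DMSO and 100% = no-cell wells with DMSO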
Target sequence (P47898 whole entry, looked up): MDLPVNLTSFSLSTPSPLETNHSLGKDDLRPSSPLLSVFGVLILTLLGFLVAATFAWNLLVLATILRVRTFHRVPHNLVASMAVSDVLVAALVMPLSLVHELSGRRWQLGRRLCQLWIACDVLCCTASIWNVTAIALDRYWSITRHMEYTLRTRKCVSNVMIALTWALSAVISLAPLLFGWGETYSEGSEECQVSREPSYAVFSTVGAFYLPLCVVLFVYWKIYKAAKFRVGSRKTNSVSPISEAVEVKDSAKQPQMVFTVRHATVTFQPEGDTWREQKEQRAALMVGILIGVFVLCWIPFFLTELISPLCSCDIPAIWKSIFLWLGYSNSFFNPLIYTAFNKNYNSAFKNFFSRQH
HTR5A ag – activates human HTR5A in OPRM1-OPRD1 agonist counter-screen; 0.61% of 340,000 active; activation, % at 9.3 µM; HTR5A agonist assay, luminescence, cell-based; P47898; in the data active means activation mostly above about 9.5%, no sharp cut-off; inactive means mostly below about 7.6%;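 further: 0% = cells with vehicle only and 100% = reference agonist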
MOR-DOR inv ag-1 – inverse agonists of human mu-delta opioid receptor heterodimerization. AID 504357. 0.21% of 340,000 active. P35372+P41143. inhibition, % at 9.3 µM. cell-based MOR-DOR heterodimer luminescence, inverse agonism; in the data active means inhibition above about 22%, passing the limit was not always enough;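 further: 0% = cells with DMSO and 100% = wells without cells with DMSO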
OPRM1-D1 inv cf – OPRM1-OPRD1 heterodimer inverse agonism, confirmation; shares compounds with MOR-DOR inv ag-1; cells expressing OPRM1/OPRD1 heterodimer, luminescence; inhibition, % at 9.3 µM; 20% of 580 active; AID 504900; in the data active means inhibition above about 32%;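 further: 0% = cells with DMSO and 100% = wells lacking cells with DMSO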
HTR5A inv count – counter-screen for OPRM1-OPRD1 inverse agonists: human HTR5A inverse agonism | shares compounds with MOR-DOR inv ag-1 | HTR5A-expressing cells, luminescence | inhibition, % at 9.3 µM | 580 tested, under 10 active | AID 504914;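 further: 0% = cells with DMSO and 100% = no-cell wells with DMSO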
MOR-DOR inv ag-2 – counter-screen for HTR5A inverse agonists: OPRM1-OPRD1 heterodimerization inverse agonism. shares compounds with HTR5A inv ag. inhibition, % at 9.3 µM. U2OS counter-screen cells, complementation luminescence. 190 tested, under 10 active. AID 504912;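 further: 0% = cells with DMSO and 100% = wells without cells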
HTR5A inv conf – HTR5A (human) inverse agonism, confirmation. shares compounds with HTR5A inv ag. HTR5A-expressing cells, luminescence. inhibition, % at 9.3 µM. 190 tested, under 10 active;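 further: 0% = cells with DMSO and 100% = no cells with DMSO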
MOR-DOR ag-2 – opioid heterodimer agonism, HTR5A counter-screen; U2OS counter-screen cells, complementation luminescence, 3 h; shares compounds with HTR5A ag; 13% of 800 active; activation, % at 9.3 µM; in the data active means activation above about 18%
HTR5A ag confirm – HTR5A (human) agonism, confirmation | 17% of 800 active | shares compounds with HTR5A ag | HTR5A agonist cell assay, luminescence | activation, % at 9.3 µM; in the data active means activation above about 17%;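 further: 0% = cells with vehicle only and 100% = full reference agonist response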
Starred values were filed as active, the others as inactive; . = no result given. Most compounds without a hit are left out; they make up all but 1.1% or so of the library. Unless noted, how the calls were made is not given here.

SMILES	MOR-DOR ag-1	HTR5A inv ag	HTR5A ag	MOR-DOR inv ag-1	MOR-DOR ag-2	HTR5A ag confirm	others
O=C(c1ccc2c(=O)n(Cc3ccc4c(c3)OCO4)c(=S)[nH]c2c1)N1CCC2(CC1)OCCO2	-3.8	8.3	-1.9	20.4	.	.
CCCCCCN1CCN(c2ccccc2Cl)CC1	1.8	-6.1	2.2	-12.8	.	.
CCCN(CCC)C1CCc2ccc(O)cc2C1 (centres undefined)	1.7	-139.4	35.2*	-9.3	30.8*	0.8
Clc1cc(I)cc(Cl)c1NC1=NCCN1	-1.1	-153.7	43.0*	5.8	1.3	-0.8
Cc1ccccc1-[n+]1c(-c2ccccc2)cc(-c2ccccc2)cc1-c1ccccc1	-2.2	-27.4	-2.6	12.0	.	.
CCC(=NCCc1c[nH]c2ccccc12)c1c(O)n(C)c(=O)n(C)c1=O	1.4	-124.1	40.5*	-7.4	1.4	1.2
C[C@H]1CC[C@@H]2[C@@H](C)[C@H]3[C@H](C[C@H]4[C@@H]5CC=C6C[C@@H](O[C@@H]7O[C@H](CO)[C@H](O)[C@H](O[C@@H]8O[C@H](CO)[C@@H](O)[C@H](O)[C@H]8O)[C@H]7O[C@@H]7O[C@@H](C)[C@H](O)[C@@H](O)[C@H]7O)CC[C@]6(C)[C@H]5CC[C@]34C)N2C1	-1.9	-28.8	-1.2	9.6	.	.
C=CCN1CC[C@@]2(C)c3cc(O)ccc3CC1[C@@H]2C	3.4	6.6	-1.9	-18.2	.	.
Clc1ccc(COC(Cn2ccnc2)c2ccc(Cl)cc2Cl)cc1 (centres undefined)	14.2	5.7	8.7	-78.8	.	.
CN1C(=O)C(=Cc2ccc(OCC(=O)Nc3ccccc3)cc2)C(=O)N(C)C1=O	1.4	23.6	7.2	-7.7	.	.
COc1ccc2[nH]cc(CCN=C(N)N)c2c1	-0.1	-15.0	5.8	0.3	.	.
CCN(CC)c1ccc(N=Cc2c(O)n(-c3ccccc3C)c(=O)[nH]c2=O)cc1	3.3	-25.9	17.8*	-18.3	12.9	4.8
COc1nc2ccccc2nc1N1CCN(C)CC1	-1.2	-79.0	20.3*	6.9	3.9	6.3
CCCN1CC[C@@H]2c3cc(O)ccc3CC[C@@H]21	0.9	-19.8	6.2	-5.0	.	.
NCCc1c[nH]c2ccc(OCc3ccccc3)cc12	0.1	-85.8	33.1*	-0.4	-0.3	1.3
FC(F)(F)c1ccc(CNCCc2ccc3c(c2)OCO3)cc1	1.3	-17.9	4.6	-6.2	.	.
CC1=C[C@@H]2c3cccc4[nH]cc(c34)C[C@H]2N(C)C1	4.8	-93.3	26.2*	-22.6	1.4	33.9*
CCOc1ccc2nc(N=Nc3c(O)[nH]c(=S)[nH]c3=O)sc2c1	-6.6	37.6	-0.8	32.2*	.	.	OPRM1-D1 inv cf=7.1;HTR5A inv count=4.8
CN1C[C@H](CO)C=C2c3cccc4[nH]cc(c34)C[C@H]21	4.3	13.1	59.7*	-21.8	10.9	1.6
CC1=C(N2CC2)C(=O)C(CO)=C(N2CC2)C1=O	-9.7	30.3	-7.9	42.5*	.	.	OPRM1-D1 inv cf=-4.4;HTR5A inv count=-0.1
O=[N+]([O-])CCO	-2.7	-2.0	0.5	14.3	.	.
CC1CCCN(CC(=O)c2ccc(Cl)c(Cl)c2)C1 (centres undefined)	-13.8	24.7	-6.4	71.0*	.	.	OPRM1-D1 inv cf=66.0*;HTR5A inv count=5.0
CCC(=NCCc1c[nH]c2ccccc12)c1c(O)n(-c2ccc(C)cc2)c(=O)[nH]c1=O	-0.4	-113.3	18.6*	1.9	-0.2	-8.1
CC(=NCCc1c[nH]c2ccccc12)c1c(O)n(Cc2ccccc2)c(=O)[nH]c1=O	-0.7	-82.1	8.4	3.6	.	.
CCOP(=O)(Oc1ccccc1)c1c([N+](=O)[O-])cc(C(F)(F)F)cc1[N+](=O)[O-] (centres undefined)	0.1	4.1	-1.1	-0.7	.	.
SMILES	MOR-DOR ag-1	HTR5A inv ag	HTR5A ag	MOR-DOR inv ag-1	MOR-DOR ag-2	HTR5A ag confirm	others
CC(C)=CCN1CC[C@@]2(C)c3cc(O)ccc3CC1C2C (some centres undefined)	-3.6	15.5	-6.7	14.7	.	.
CCCCc1ccc2[nH]cc(CCN)c2c1	5.2	-231.0	97.1*	-30.6	-2.5	-7.0
C[C@H]1CCC/C=C/[C@@H]2C[C@H](O)C[C@H]2[C@H](O)/C=C/C(=O)O1	-6.0	0.2	-2.1	32.9*	.	.	OPRM1-D1 inv cf=-11.1;HTR5A inv count=-3.8
O=P1(c2ccccc2)Nc2ccccc2N1c1ccccc1 (centres undefined)	2.5	-9.6	2.3	-13.0	.	.
CCCCn1c(NS(=O)(=O)c2ccc(C)cc2)c(C(=O)OCC)c2nc3ccccc3nc21	-4.0	4.2	1.6	21.6	.	.
Cc1ccsc1C(=O)C1CCCN(Cc2ccc(-n3cccn3)cc2)C1 (centres undefined)	-0.5	-0.7	2.0	2.4	.	.
ON1C2CCCCC2N(O)C1c1ccccc1 (centres undefined)	-7.8	15.3	3.1	44.7*	.	.	OPRM1-D1 inv cf=-37.4;HTR5A inv count=-20.9
COC(COC(N)=O)C1=C(N2CC2)C(=O)C(C)=C(N2CC2)C1=O (centres undefined)	2.9	-3.2	0.8	-12.7	.	.
c1ccc(C2N3CCCN23)cc1 (centres undefined)	0.4	10.0	1.8	-2.1	.	.
Cc1cccc(CSc2nc3c(cc2C#N)CN(C)CC3)c1	-3.2	-51.0	19.8*	17.9	0.3	0.1
CN1CCc2nc(SCc3ccccc3Br)c(C#N)cc2C1	-1.6	-38.6	-4.7	8.4	.	.
CC(N)Cc1c[nH]c2ccc(Cl)cc12 (centres undefined)	-2.2	-41.7	2.5	11.6	.	.
CC1CN(CC(=O)c2ccccc2Cl)CC(C)O1 (centres undefined)	-1.0	6.5	-1.8	4.6	.	.
Fc1ccccc1CNCCc1c[nH]c2ccccc12	-2.1	-88.5	25.1*	9.5	2.4	39.2*
CCCCC/C(=N/O)c1c(C)[nH]c2ccccc12	6.4	-40.2	15.5*	-31.6	4.4	2.3
CCCCOCCCn1c(N)c(C(=O)OCCOC)c2nc3ccccc3nc21	-7.2	-1.8	1.1	33.0*	.	.	OPRM1-D1 inv cf=-8.5;HTR5A inv count=-5.0
CCCCn1c(NC(=O)c2ccco2)c(C(=O)OCC)c2nc3ccccc3nc21	-7.9	2.3	-1.3	44.8*	.	.	OPRM1-D1 inv cf=-13.5;HTR5A inv count=-11.7
CC1CN(O)C2CCc3nonc3C12O (centres undefined)	-8.7	22.3	-9.2	42.6*	.	.	OPRM1-D1 inv cf=-23.5;HTR5A inv count=-5.7
CC1CCN(CC(=O)c2ccccc2Cl)CC1	-7.5	-5.3	2.1	39.8*	.	.	OPRM1-D1 inv cf=24.8;HTR5A inv count=1.3
O=C1NC(=O)N(c2ccccc2)C(=O)/C1=C/c1coc2ccc(O)cc2c1=O	0.0	-19.3	-1.6	-0.1	.	.
CCCN(CCC)C1CCc2cccc(O)c2C1 (centres undefined)	-1.8	-146.4	45.9*	10.1	0.6	55.7*
COc1ccccc1N1CCN(Cc2cnc(-c3ccccc3)[nH]2)CC1	-1.5	-16.6	1.9	7.7	.	.
CC[C@H]1CN2CCC1C[C@@H]2[C@H](O)c1ccnc2ccc(OC)cc12 (some centres undefined)	1.8	7.5	-2.1	-9.5	.	.
CN1CC=C(c2c[nH]c3ccccc23)CC1	-1.1	-70.4	23.1*	6.2	-1.6	-0.6
CN(C)c1ccc(/C=C/c2cc[n+](C)c3ccccc23)cc1	-5.4	38.2*	-9.8	27.9	.	.	MOR-DOR inv ag-2=-485.1;HTR5A inv conf=-16.1
CCOC(=O)C1(c2ccccc2)CCN(CCC(=O)Nc2ccc(C(=O)OC)cc2)CC1	4.8	-4.2	1.7	-20.8	.	.
